Assay results published in the OligoGym collection.

What follows are sequences tested against ARL4D (assay: pooled miR-30 sensor sort-seq; sequence = guide strand). Conditions: shRNA.
Also: reference of the scale not given here.

| Sequence | sensor-assay potency score (higher = more potent) |
| --- | --- |
| TTGGAAGGTGATGCCACGCGAT | -0.67 |
| AAGAGCGCCACAGTGGTCGCAG | -0.161 |
| AACACTAGACCGTCTGTCCGGC | -0.396 |
| ATTCGGTGCAACTCCACCTTGG | -0.512 |
| TGGACAAACTCCTTGAACTTGA | -0.891 |
| AAACTCCTTGAACTTGAGGCGG | -0.934 |
| TTGTTGGCCAGCACCAGCACTG | -0.806 |
| TATAAGAGCGCCACAGTGGTCG | -0.158 |
| TTGCACATGAGTGAGAGTGGCG | -0.774 |
| TGGAAGGTGATGCCACGCGATC | -1.76 |
| ACAAACACTAGACCGTCTGTCC | -0.415 |
| AACTCCTTGAACTTGAGGCGGT | -0.138 |
| TTCTCGGTGTTGAAGCCTTTGG | -1.06 |
| TCCTCTTGAGGATCATCTCATA | -1.96 |
| TACGTCTCCACAGTCCTGCAGC | -0.421 |
